Bioassay records: PubChem BioAssay, National Center for Advancing Translational Sciences (NCATS)
In the library only some 1.2% were active in any assay of this set; here they are far more common.
TrxR1 substrate = substrates of rat thioredoxin reductase 1. actives 0.01% (n = 390,000). O89049. Potency, µM (highest dose often 114 µM), inactives show at the highest dose activity change, negative = substrate turnover. purified TrxR1 substrate turnover, NADPH consumption readout; note: potency is the fitted concentration of half-maximal effect; nearly all actives have a fitted effect of over 50% in size
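Rat TrxR1, dispensed at 90 nM, was prereduced with 400 uM NADPH (final) for 5 min at ~22 deg C, then incubated with compound 15 min before 400 uM selenite. A first-read NADPH fluorescence drop versus no-compound background flagged substrates.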
GALK inh = blocks human galactokinase activity. Purified GALK, Kinase-Glo residual ATP luminescence. Potency, µM (top dose mostly 57.5 µM), for inactives: at the highest dose activity change, negative = inhibition, hits mostly inhibitors. P51570. actives 0.007% (n = 270,000); note: potency is the fitted concentration of half-maximal effect
Target sequence (P51570 whole entry, looked up): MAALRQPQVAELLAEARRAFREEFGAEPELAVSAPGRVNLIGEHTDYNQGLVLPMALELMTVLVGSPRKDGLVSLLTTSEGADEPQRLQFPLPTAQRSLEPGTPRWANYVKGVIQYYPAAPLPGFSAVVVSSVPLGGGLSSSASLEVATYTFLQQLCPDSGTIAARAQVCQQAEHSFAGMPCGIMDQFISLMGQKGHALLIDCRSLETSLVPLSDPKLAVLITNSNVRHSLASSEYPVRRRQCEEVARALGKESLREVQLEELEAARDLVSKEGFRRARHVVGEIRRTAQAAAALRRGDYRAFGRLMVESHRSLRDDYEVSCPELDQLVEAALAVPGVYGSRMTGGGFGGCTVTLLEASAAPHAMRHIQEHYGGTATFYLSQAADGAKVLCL
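The enzyme phosphorylates galactose (100 uM) using ATP (35 uM); inhibition is detected as higher residual ATP, quantified by bioluminescence after 1 h reaction at room temperature, pH 8.0.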
PI4K2A inh = blocks human PI4K2A kinase activity. Q9BTU6. purified PI4K2A, ADP-Glo luminescence, 1 h; active compounds read low. activity change, negative = inhibition, % at 76.9 µM. actives 0.13% (n = 420,000); in the data active = activity change below about -50%; inconclusive = mostly about -30% to -49%;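 note: -100% = wells without enzyme as full effect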
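PI4K2A activity was measured by ADP-Glo luminescence: enzyme (4 ug/mL stock) and phosphatidylinositol (1.2 mM stock) in Tris pH 7.5/MgCl2/EGTA/Triton X-100 buffer were reacted with ATP (300 microM stock) for one hour at ambient temperature.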
PKM2 act = increases activity of human pyruvate kinase M2 | purified PKM2, Kinase-Glo ATP luminescence, activation; response scale: 0% is enzyme alone, no compound | P14618 | actives 0.34% (n = 260,000) | Potency, µM (titrated, usually from 57.5 µM), for the others: at the top dose activation, hits mostly activators | AID 1631; note: potency is the fitted concentration of half-maximal effect; nearly all actives have a fitted effect of over 55% in size
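hPK-M2, >95% pure; 0.1 mM ADP / 0.5 mM PEP final; imidazole pH7.2 buffer w/ 7 mM MgCl2, 50 mM KCl; 1 h RT; Kinase-Glo lum. Intermediate enzyme activity for dual inhibitor/activator qHTS.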
TrxR1 inh = blocks rat thioredoxin reductase 1 | O89049 | recombinant rTrxR1, NADPH fluorescence consumption, selenite substrate | Potency, µM (titrated, usually from 114 µM), without a hit: at the top dose activity change, negative = inhibition, hits mostly inhibitors | actives 1% (n = 390,000) | AID 588453; note: potency is the fitted concentration of half-maximal effect; nearly all actives have a fitted effect of over 65% in size
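Rat TrxR1 (90 nM in the dispensed reagent) was pre-reduced with 400 uM NADPH for 5 min at room temperature, then incubated with compound for 15 min. After 400 uM selenite was added, NADPH fluorescence (Ex 340/Em 450 nm) was followed for 8 min.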
* marks the source's active call; other numbers are inactive results; ? = inconclusive; · = no result given; ! = not active in a repeat; [ ] = remark or other dose. Unless noted, calls come from the whole dose curve; as a rule, active = well fitted curve in the direction sought with a large enough effect; inconclusive = small, poorly fitted or top-dose-only effect, or another doubt; inactive = no such curve, though single readings can be large; an effect the other way counts as inactive or inconclusive. Unless noted, % is set by controls: 0 for no effect and ±100 for the full control effect.

SMILES | TrxR1 substrate | GALK inh | PI4K2A inh | PKM2 act | TrxR1 inh
CCOC(=O)CSC1=NC(=O)/C(=C/c2ccc(OC)cc2)S1 | -13% | 1% | 1 | 26% | 16µM*
CCCn1c(=O)c2[nH]c(-c3ccc(S(=O)(=O)O)cc3)nc2n(CCC)c1=O | 629%[57.1 µM] | · | -1 | · | 22µM*!
Cc1cc(C)c2c(c1)C1C=CCC1C(C(=O)O)N2 (stereo unspecified) | 1% | · | · | · | 1.4µM*
CCCC(=O)NCC1(N(C)C)CCCCC1 | 32% | · | -6 | · | 27%
S=C(NCCCc1cnc[nH]1)NCCCN(CCc1ccc(Cl)cc1)c1ccc(Br)cn1 | 1% | · | · | · | 30%
CC(C)[C@@H](CO)NC(=O)c1ccc2c3n(nc2c1)-c1ccccc1CO3 | 21% | 6% | -20 | -8% | 13%
Cn1c(CNc2ccccc2)cc(=O)n(C)c1=O | -3% | 2% | -69* | 0% | -5%
COc1cc(C2c3c(n[nH]c3C)C(=O)N2c2ccc(C)cc2)ccc1O (stereo unspecified) | 7%[57.1 µM] | 1% | 7 | 0% | 32µM*
Cc1c(-c2ccc(Cl)cc2)c(=O)oc2c(CN3CCOCC3)c(O)ccc12 | 187%[57.1 µM] | · | 4 | · | 23%[57.1 µM]
O=C(CCN1C(=O)/C(=C/c2ccco2)SC1=S)Nc1ccc(C(=O)O)c(O)c1 | -9% | -3% | -7 | · | 45µM*
Fc1ccc(-c2n[nH]c(=S)n2N=Cc2ccc(OCc3ccccc3)cc2)cc1 | · | · | -4 | · | ·
O=C(NCC1CCCO1)c1nn2c(C(F)(F)F)cc(-c3ccc(Br)o3)nc2c1Br (stereo unspecified) | 6% | -2% | -7 | · | 14µM*
Cc1ccc(NCCC(=O)c2cccc([N+](=O)[O-])c2)cc1 | 8%[57.1 µM] | 4% | 7 | -1% | 3.5µM*
O=C1C(SCCO)=C(SCCO)C(=O)c2ccccc21 | 10µM* | · | ? | · | 16µM*
Cc1ccc(C)c(CSc2nc3ccncc3n2CC(=O)Nc2ccc(N(C)C)cc2)c1 | -2% | · | 0 | · | 12%
O=C(NCCO)C1(C(=O)C2CC2)CC(c2ccccc2C(F)(F)F)=NO1 (stereo unspecified) | · | · | 4 | · | ·
Cc1cccc(NC(=O)CN2C(=O)N/C(=C/c3ccc(C)o3)C2=O)c1 | 3% | -1% | 2 | ? | 40µM*
Cc1cccc(NC(=O)COC(=O)c2ccc([N+](=O)[O-])o2)c1C | -3%[57.1 µM] | 0% | -11 | 2% | ?
COc1ccc(C(=O)c2no[n+]([O-])c2C(=O)c2ccc(OC)cc2)cc1 | -6% | 0% | 4 | 14% | 0.63µM*
O=c1cc(C23CC4CC(CC(C4)C2)C3)[nH][nH]1 | 9% | -2% | 0 | -4% | 14µM*
COC(=O)[C@]12C[C@H](CC(=O)N3CCSCC3)C(=O)N(Cc3cccc4ccccc34)C1=C[C@H](C1CCCC1)O[C@@H]2C | · | · | 0 | · | ·
CCN(CC)CCNC(=O)c1cc2cc3ccc(OC)cc3nc2o1 | 736% | 2% | -4 | · | 133%
CCOc1ccc(CCNC(=O)c2cc3ccsc3n2C)cc1OC | · | · | -2 | · | ·
CC(C)CCNC(=O)Cn1c(SCc2cccc(F)c2)nc2ccncc21 | 5%[0.0914 µM] | · | · | · | -5%
O=C1C=CC(=O)N1c1ccc(Sc2ccc([N+](=O)[O-])cc2)cc1 | · | 8% | · | 32µM* | ·
SMILES | TrxR1 substrate | GALK inh | PI4K2A inh | PKM2 act | TrxR1 inh
C[C@H](C(=O)OCO/N=[N+](\[O-])N1CCCC1)c1cccc2ccccc12 | -10% | · | · | · | 18µM*
O=C1CCCN1CCCNC(=S)Nc1ccc(Br)cc1Cl | 10%[0.0914 µM] | 0% | -1 | 8% | 40µM*
CC(=O)N1/C(=C/c2ccc(N(C)C)cc2)C(=O)c2ccccc21 | -5% | -1% | -6 | -2% | 40µM*
O=C(CCS(=O)(=O)c1nc(-c2cccs2)cc(C(F)(F)F)n1)Nc1cc(Br)ccc1O | 35% | · | 1 | · | 14µM*
Nc1ncnc2oc(-c3ccoc3)c(-c3ccco3)c12 | 25% | · | · | · | 50µM*
Cn1cnnc1Sc1cc(N2CCN(S(=O)(=O)c3ccc(Cl)c(Cl)c3)CC2)ccc1[N+](=O)[O-] | -2% | -2% | -8 | 2.8µM* | -2%
CCC(=O)N1C2=C(c3ccccc3[C@@H]1CC(=O)Nc1ccc3ccccc3c1)[C@@H]1C(=O)N(c3ccccc3)C(=O)[C@@H]1[C@H](C)C2 | · | · | · | -10%[11.5 µM] | ·
O=S1(=O)c2c(cccc2N2CC[C@@H](O)C2)OCCCN1C1CC1 | · | · | 6 | · | ·
CCC1Oc2ccc(C)cc2N(CC(=O)N(Cc2ccc(C)o2)C2CCCC2)C1=O (stereo unspecified) | -1% | -3% | 4 | ? | 25µM*
CC1=C2NC(N)=[N+](Cc3ccccc3)CC2n2c(=O)n(-c3ccccc3)c(=O)n2C1 (stereo unspecified) | · | · | -7 | · | ·
CC1(C)CC(=O)c2sc(NC(=O)CCS(=O)(=O)c3ccccc3)nc2C1 | 7%[57.1 µM] | 0% | 2 | -11% | 6%[57.1 µM]
O=C(CN1CCN(S(=O)(=O)c2ccc(Cl)cc2)CC1)c1ccc(O)c(O)c1 | -9% | 1% | -3 | · | 25µM*
COc1ccc(CCNC(=O)c2ccc3c(c2)N=C(C)c2ccccc2S3)cc1OC | -2% | · | 0 | · | 10%
CCCn1cnc2c(Sc3c([N+](=O)[O-])ncn3C)nc(N)nc21 | -4% | · | -2 | · | 3.2µM*
COCCCNC(=O)C[C@H]1C[C@@]2(C(=O)OC)C(=C[C@H](C(C)C)O[C@@H]2C2CC2)N(CCC2=CCCCC2)C1=O | · | · | 1 | · | ·
Cc1ccc(S(=O)(=O)NCCOC(=O)Nc2sc(=S)n(C)c2C)cc1 | 3% | 2% | 2 | 8% | 7.1µM*
O=C(/C=C/c1ccc(Cl)cc1)c1cccnc1 | 0% | 0% | 8 | 21% | 32µM*
COC(=O)C1=C(C)N(c2cccc3ccccc23)C(=O)C1 | 0% | 0% | 4 | 17% | 25µM*
COc1ccc(S(=O)(=O)N2CCC(c3nc4ccccc4o3)CC2)c(OC)c1 | · | · | -5 | · | ·
Cc1nc([N+](=O)[O-])cn1CC(O)c1ccc2c(c1)OCCCO2 (stereo unspecified) | -1% | · | · | · | -3%
CSc1nnc2c(n1)C[C@H](c1ccccc1)[C@@H](C)[C@@H](C(=O)N1CCCC1)C2 | · | · | -1 | · | ·
O=C(O)/C=C/C(=O)NNC(=O)c1cc(-c2ccccc2)n[nH]1 | 10% | -3% | -15 | -16% | 6.3µM*
CCCCn1c(CCC(=O)O)ccc1-c1cccs1 | 14% | -4% | -4 | ? | 35µM*
